Results reported in the supplement of paper PMC10412459.
Counter-ions that a name gives are not always drawn.

System: K562 SF3B1 K700E vs K562 SF3B1 WT
Experiment: surviving fraction ratio K562 SF3B1 K700E / K562 SF3B1 WT (each relative to DMSO); higher = less selective killing of SF3B1 K700E cells
Settings: 5 days
In short: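 Matched pairs of isogenic K562 cells, one engineered to carry a mutant allele and one wild-type, were screened in 384-well plates with an in-house 80-compound library at 250 cells per well. Compounds were added 24 h after seeding at 0.5, 1, 5, 10, 50, 100, 500 and 1,000 nM and left on the cells for 5 d of continuous culture. CellTiter-Glo gave viability, and the reported value is the ratio of mutant to wild-type surviving fraction, each normalised to DMSO.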

SMILES	surviving fraction ratio K562 SF3B1 K700E / K562 SF3B1 WT (0.5nM)	surviving fraction ratio K562 SF3B1 K700E / K562 SF3B1 WT (1nM)	surviving fraction ratio K562 SF3B1 K700E / K562 SF3B1 WT (5nM)	surviving fraction ratio K562 SF3B1 K700E / K562 SF3B1 WT (10nM)	surviving fraction ratio K562 SF3B1 K700E / K562 SF3B1 WT (50nM)	surviving fraction ratio K562 SF3B1 K700E / K562 SF3B1 WT (100nM)	surviving fraction ratio K562 SF3B1 K700E / K562 SF3B1 WT (500nM)	surviving fraction ratio K562 SF3B1 K700E / K562 SF3B1 WT (1000nM)
C=CC(=O)Nc1cc2c(Nc3ccc(F)c(Cl)c3)ncnc2cc1OCCCN1CCOCC1 [canertinib]	0.814	0.878	0.921	0.888	0.721	0.79	0.72	0.639
NS(=O)(=O)OC[C@@H]1C[C@@H](n2ccc3c(N[C@H]4CCc5ccccc54)ncnc32)C[C@@H]1O	0.743	0.708	0.772	0.687	0.74	1.51	1.22	1.07
C[C@]1(O)C[C@@H](c2nc(-c3ccc4ccc(-c5ccccc5)nc4c3)c3c(N)nccn32)C1	0.876	0.823	0.862	0.829	0.861	0.795	0.804	0.873
NC1(c2ccc(-c3nc4ccn5c(=O)[nH]nc5c4cc3-c3ccccc3)cc2)CCC1	0.882	0.849	0.841	0.686	0.61	0.706	0.654	0.626
Cn1nnc2c(C(N)=O)ncn2c1=O [temozolomide]	0.816	0.823	0.844	0.765	0.88	0.843	0.714	0.794
O=C(O)C1(C(=O)O)CCC1.[NH2-].[NH2-].[Pt+2] [carboplatin]	0.765	0.799	0.905	0.829	0.917	0.764	0.917	0.762
COc1cc([C@@H]2c3cc4c(cc3[C@@H](O[C@@H]3O[C@@H]5CO[C@@H](C)O[C@H]5[C@H](O)[C@H]3O)[C@H]3COC(=O)[C@H]23)OCO4)cc(OC)c1O [etoposide]	0.966	0.974	0.905	0.771	0.842	1.01	1.72	1.51
CN1CCN(c2nc(C3=C(c4c[nH]c5ccccc45)C(=O)NC3=O)c3ccccc3n2)CC1 [Sotrastaurin/AEB071]	0.816	0.804	0.847	0.854	0.889	0.979	0.955	0.896
CC/C(=C(\c1ccc(O)cc1)c1ccc(OCCN(C)C)cc1)c1ccccc1 [4-OH-tamoxifen]	0.874	0.875	0.857	0.778	1	0.923	0.884	0.993
COc1cc2ncnc(Nc3ccc(F)c(Cl)c3)c2cc1OCCCN1CCOCC1 [gefitinib]	0.645	0.787	0.848	0.768	0.792	0.802	0.781	0.907
Nc1ccn([C@@H]2O[C@H](CO)[C@@H](O)C2(F)F)c(=O)n1 [gemcitabine.HCl]	0.839	0.772	0.465	0.491	0.901	1.16	1.1	1.16
O=C(c1cc(Cc2n[nH]c(=O)c3ccccc23)ccc1F)N1CCN(C(=O)C2CC2)CC1 [olaparib]	0.978	0.979	0.926	0.839	0.947	1.02	1.1	0.871
CC[C@@H]1C(=O)N(C)c2cnc(Nc3ccc(C(=O)NC4CCN(C)CC4)cc3OC)nc2N1C1CCCC1	0.867	0.956	0.455	2.45	2.89	2.99	2.76	2.22
Cc1cn(-c2cc(NC(=O)c3ccc(C)c(Nc4nccc(-c5cccnc5)n4)c3)cc(C(F)(F)F)c2)cn1 [nilotinib]	0.834	0.742	0.537	0.816	1.47	1.48	1.53	1.51
CCN(CC)CCCCNc1ncc2cc(-c3cc(OC)cc(OC)c3)c(NC(=O)NC(C)(C)C)nc2n1	1.15	1.03	0.942	0.926	0.901	1.09	0.957	0.89
Cn1ncnc1[C@H]1c2n[nH]c(=O)c3cc(F)cc(c23)N[C@@H]1c1ccc(F)cc1 [talazoparib]	0.824	0.778	0.775	0.743	0.552	0.571	0.794	–
CC1(C)CC(=O)c2c(C(F)(F)F)nn(-c3ccc(C(N)=O)c(N[C@H]4CC[C@H](OC(=O)CN)CC4)c3)c2C1	0.983	0.972	0.763	0.719	1.18	2.16	1.09	1.16
CN(C)C/C=C/C(=O)Nc1cc2c(Nc3ccc(F)c(Cl)c3)ncnc2cc1O[C@H]1CCOC1	0.936	1.06	0.796	0.769	0.795	0.679	0.666	0.915
Cc1nc(Nc2n[nH]c3c2CN(C(=O)N[C@H](CN(C)C)c2ccccc2)C3(C)C)c2sccc2n1	0.912	0.858	1.09	1.34	1.76	1.69	1.98	1.69
COc1ccc(C2=N[C@@H](c3ccc(Cl)cc3)[C@@H](c3ccc(Cl)cc3)N2C(=O)N2CCNC(=O)C2)c(OC(C)C)c1 [Nutlin3]	1	0.984	0.843	0.873	0.861	0.781	0.767	0.894
CN(C)CC[C@H](CSc1ccccc1)Nc1ccc(S(=O)(=O)NC(=O)c2ccc(N3CCN(Cc4ccccc4-c4ccc(Cl)cc4)CC3)cc2)cc1[N+](=O)[O-]	0.745	0.762	0.761	0.841	0.902	0.819	0.908	0.796
C=CCNC1=C2C[C@@H](C)C[C@H](OC)[C@H](O)[C@@H](C)/C=C(\C)[C@H](OC(N)=O)[C@@H](OC)/C=C\C=C(/C)C(=O)NC(=CC1=O)C2=O	1.01	0.993	0.811	0.776	0.41	1.81	1.31	1.24
CCCCCCCCCCCCCCCC(=O)Nc1ccn([C@@H]2O[C@H](CO)[C@@H](O)[C@@H]2C#N)c(=O)n1 [Sapacitabine]	0.952	–	0.99	–	0.729	–	1.27	–
COc1cc2ncnc(Nc3ccc(F)c(Cl)c3)c2cc1NC(=O)/C=C/CN1CCCCC1	0.911	0.948	0.89	0.805	0.886	0.945	0.756	0.642
COc1cccc2c1C(=O)c1c(O)c3c(c(O)c1C2=O)C[C@@](O)(C(=O)CO)C[C@@H]3O[C@H]1C[C@H](N)[C@H](O)[C@H](C)O1 [doxorubicin.HCl]	0.974	1.04	0.718	1.07	1.11	0.446	1.24	2.24
CNCc1ccc(-c2[nH]c3cc(F)cc4c3c2CCNC4=O)cc1	0.834	0.856	0.825	0.831	0.897	0.794	0.847	0.711
